Measurements as given in PubChem BioAssay (NCATS).
Values joined by “and” are separate entries in the source; they are usually repeats but may differ in a detail not shown here. Equal entries are not always repeated. Results filed as inconclusive are left out. Active and inactive are the calls of the source. Calls come from the whole dose curve; as a rule, active = well fitted inhibition curve with a large enough effect; inconclusive = small, poorly fitted or top-dose-only effect; inactive = flat fitted curve, though single readings scatter.

tested on: CRL-7250; assay: Cytotoxic Profiling of Annotated Libraries Using Quantitative High-Throughput Screening (AID 1296008); conditions: Five cell lines viability, CellTiter-Glo ATP luminescence, 48-72 h; max response: stronger effect = lower value; note: nearly all actives have a fitted effect of over 60% in size
Summary of the method: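 Cells exposed to compounds for 48 or 72 hr at 37 degrees Celsius. Viability read as ATP-coupled luminescence with CellTiter-Glo after 10 min at room temperature.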
% is set by controls: 0 for no effect and ±100 for the full control effect.

Row | Compound | outcome | max response
1 | C[C@@H]1O[C@@H](O[C@H]2[C@H](O[C@H]3CC[C@@]4(C)C(CC[C@]5(C)C4CC=C4C6CC(C)(C)CC[C@]6(C(=O)O[C@@H]6O[C@H](CO[C@@H]7O[C@H](CO)[C@@H](O[C@@H]8O[C@@H](C)[C@H](O)[C@@H](O)[C@H]8O)[C@H](O)[C@H]7O)[C@@H](O)[C@H](O)[C@H]6O)CC[C@]45C)[C@]3(C)CO)OC[C@H](O)[C@@H]2O)[C@H](O)[C@H](O)[C@H]1O (stereo not given in full) | inactive | –
2 | Cn1c(=O)cc(N2CCCC(N)C2)n(Cc2ccccc2C#N)c1=O (stereo not given) | – | -7.54% (inactive)
3 | CC(=O)O[C@H](C[C@@H](C)[C@H]1C(=O)[C@H](O)[C@@]2(C)[C@@H]3CCC4C(C)(C)[C@@H](O[C@@H]5OC[C@H](O)[C@H](O)[C@H]5O)CC[C@@]45C[C@@]35CC[C@]12C)[C@@H]1OC1(C)C (stereo not given in full) | – | 0.817% (inactive)
4 | CC1=C2C(=O)C=C(CO)[C@@H]2[C@H]2OC(=O)[C@H](C)[C@@H]2[C@@H](O)C1 | inactive | –
5 | CC1CCC2(C)C(CC(O)C(O)C23CO3)C1(C)CCC1=CC(=O)OC1O (stereo not given) | – | -22% (inactive)
6 | CC12CC34C=CC(=O)C(C)(CCC(=O)O)C3C(CC1C4)O2 (stereo not given) | inactive | –
7 | O=C(NCC(=O)N1CC[C@H](NC2CCC(O)(c3ccc(-c4ncccn4)cn3)CC2)C1)c1cccc(C(F)(F)F)c1 (stereo not given in full) | – | -2.44% (inactive)
8 | C[C@@H]1O[C@@H](O[C@@H]2[C@@H](O)[C@H](O[C@@H]3[C@@H](O)[C@@H](O)[C@H](O[C@H]4[C@H](OC(=O)[C@]56CCC(C)(C)C[C@H]5C5=CCC7[C@@]8(C)C[C@H](O)[C@H](O[C@@H]9O[C@@H](C)[C@H](O)[C@@H](O)[C@H]9O)[C@@](C)(CO)C8CC[C@@]7(C)[C@]5(C)C[C@H]6O)O[C@H](C)[C@H](O)[C@@H]4O)O[C@H]3C)OC[C@H]2O)[C@H](O)[C@H](O)[C@H]1O (stereo not given in full) | – | 4.2% (inactive)
9 | COc1cc(NC(=O)c2ccccn2)ccc1Cl | – | 4.88% (inactive)
10 | CC1CCC2(C(=O)OC3OC(COC4OC(CO)C(O)C(O)C4O)C(O)C(O)C3O)CCC3(C)C(=CCC4C5(C)CCC(O)C(C)(C(=O)O)C5CCC43C)C2C1(C)O (stereo not given) | inactive | –
11 | C[C@]12CCC[C@](C)(C(=O)O)C1CCC13C=C(CO)C(CCC12)C3 (stereo not given in full) | – | -11% (inactive)
12 | O=C1Nc2ccc(O)cc2O[C@H]1O[C@@H]1O[C@H](CO)[C@@H](O)[C@H](O)[C@H]1O | – | -3.66% (inactive)
13 | CC(C)C1=CCC(C)(O)C(OC2OC(CO)C(O)C(O)C2O)C1 (stereo not given) | – | -1.73% (inactive)
14 | CC(=O)O[C@H]1[C@H](Oc2ccccc2COC(=O)C2(O)C=CCCC2=O)O[C@H](CO)[C@@H](O)[C@@H]1O (stereo not given in full) | – | 3.12% (inactive)
15 | CC(C)CC1(C(=O)OCc2ccc(O[C@@H]3O[C@H](CO)[C@@H](O)[C@H](O)[C@H]3O)cc2)CC(=O)OC(C(=O)O)CC(=O)OCC2OC(O1)C(OC(=O)/C=C/c1ccc(O)cc1)C(O)C2O (stereo not given in full) | – | 2.72% (inactive)
16 | C=C1[C@H]2[C@H](O[C@@H]3O[C@H](COC(=O)/C=C/c4cc(OC)c(O)c(OC)c4)[C@@H](O)[C@H](O)[C@H]3O)OC=C(C(=O)O)[C@H]2C[C@@H]1O | inactive | –
17 | CCOC(=O)Nc1nc2ccccc2[nH]1 | – | 3.6% (inactive)
18 | C[C@@H]1C(=O)O[C@H]2CC34[C@H]5C[C@@H](C(C)(C)C)C36[C@@H](OC(=O)[C@@H]6O)O[C@@]4(C(=O)O5)[C@]21O (stereo not given in full) | – | 3.21% (inactive)
19 | Clc1ccc(CN[C@H]2CCN(c3ncc(Br)cn3)C2)c(Cl)c1 | – | -7.31% (inactive)
20 | CCC(=O)NS(=O)(=O)c1ccc(-c2c(-c3ccccc3)noc2C)cc1 | inactive | –

Row | Compound | outcome | max response
21 | C=C1CCC2(OC1)OC1CC3C4CC=C5CC(O)CC(O[C@@H]6OC[C@@H](O)[C@H](O)[C@H]6O)C5(C)C4CCC3(C)C1(O)C2C (stereo not given in full) | inactive | –
22 | CC(=O)OCCC(C)CCC1C(C)(O)CCC2C(C)(C)CCCC21C (stereo not given) | – | -8.91% (inactive)
23 | CCCn1cnc2c(NCc3ccccc3)nc(N[C@H](CC)CO)nc21 | – | -7.86% (inactive)
24 | C=C1CCC2C(OC(=O)C2(O)COC(C)=O)C2C(=C)C(O)CC12 (stereo not given) | – | -7.9% (inactive)
25 | COc1c(OC2OC(CO)C(O)C(O)C2O)ccc(O)c1C(=O)OCc1ccccc1O[C@@H]1O[C@H](CO)[C@@H](O)[C@H](O)[C@H]1O (stereo not given in full) | inactive | –
26 | CC1=CC(=O)CC(C)(C)C1CCC(C)OC1OC(COC(=O)c2cc(O)c(O)c(O)c2)C(O)C(O)C1O (stereo not given) | – | -1.65% (inactive)
27 | CC1=CC[C@]2(C(=O)O[C@@H]3O[C@H](CO[C@@H]4O[C@H](CO)[C@@H](O[C@@H]5O[C@@H](C)[C@H](O)[C@@H](O)[C@H]5O)[C@H](O)[C@H]4O)[C@@H](O)[C@H](O)[C@H]3O)CC[C@]3(C)C(CCC4[C@@]5(C)C[C@@H](O)[C@H](O)[C@@](C)(CO)C5CC[C@]43C)C2C1C (stereo not given in full) | – | -9.97% (inactive)
28 | CC1=C(C)C(=O)OC(C(C)C2C(O)CC3C4C5OC5C5(O)CC(OC6OC(CO)C(O)C(O)C6O)CC(O)C5(C)C4CCC32C)C1 (stereo not given) | inactive | –
29 | C/C=C/C1=CC2=CC(=O)C(C)(O)C(OC(=O)c3c(C)cc(O)cc3O)C2CO1 (stereo not given) | – | 1.95% (inactive)
30 | O=C(c1ccc(NS(=O)(=O)c2cccc3cccnc23)cc1)N1CCN(CC2CC2)CC1 | – | -4.28% (inactive)
31 | CC(C(=O)O)C1CCC2(C)C3C(=O)C=C4C(CCC(=O)C4(C)C)C3(C)CCC12C (stereo not given) | – | 0.281% (inactive)
32 | CO/N=C(/C(=O)N[C@@H]1C(=O)N2C(C(=O)O)=C(CSC(=O)c3ccco3)CS[C@H]12)c1csc(N)n1 | – | -7.13% (inactive) and 1.26% (inactive)
33 | CC1(C)C(=O)C(C)(C)c2cc(C(=O)Nc3ccc(C(=O)O)cc3)ccc21 | – | 2.14% (inactive)
34 | Cc1c(CN(C)C(=O)/C=C/c2cnc3c(c2)CCC(=O)N3)oc2ccccc12 | inactive | –
35 | COC(=O)C1=CO[C@@H](O[C@@H]2O[C@H](COC(=O)/C=C/c3cc(OC)c(O)c(OC)c3)[C@@H](O)[C@H](O)[C@H]2O)[C@@H]2C(CO)=CC[C@H]12 | – | -6.59% (inactive)
36 | CCn1cc(C2=NOC(C(=O)Nc3c(C)n(C)n(-c4ccccc4)c3=O)C2)c(C)n1 (stereo not given) | – | 1.73% (inactive)
37 | COC1CC(=O)CCC(C)OC(=O)CC1O (stereo not given) | – | -4.48% (inactive)
38 | CC1=C2C3OC(=O)C(C)C3(O)CCC2(C)CCC1=O (stereo not given) | – | -29.1% (inactive)
39 | CC(CCC1C(C(=O)O)=CC(=O)CC1(C)C)O[C@@H]1O[C@H](CO)[C@@H](O)[C@H](O)[C@H]1O (stereo not given in full) | – | 1.37% (inactive)
40 | C/C=C(\C)C(=O)O[C@@H](C)[C@H]1CC[C@]2(O)C3CCC4C[C@@H](OC5CC(OC)C(OC6CC(OC)C(OC7CC(OC)C(OC8OC(C)C(OC9OC(CO)C(O)C(O)C9O)C(OC)C8O)C(C)O7)C(C)O6)C(C)O5)CC[C@]4(C)C3[C@H](O)[C@@H](O)[C@]12C (stereo not given in full) | – | -8.84% (inactive)
